Hits are enriched below; roughly 8% of the tested compounds scored in any of these assays.
KB-3-1 cytotox = kills parental KB-3-1 adenocarcinoma cells; KB-3-1 viability, CellTiter-Glo ATP luminescence, 72 h; Potency, µM (top dose mostly 46.1 µM), hits mostly cytotoxic; 400,000 compounds, 1.4% hits; AID 1347075; also: % is scaled to controls: 0 for no effect and ±100 for the full control effect; nearly all actives have a fitted effect of over 60% in size
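Screening of KB-3-1 cells (DMEM, 10% FBS, phenol-red free) ran from lowest to highest compound concentration; after 72 h at 37 °C viability was read luminescently and curves fitted.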
HT1080 IDH1KD tx = toxicity to HT-1080 IDH1 knockdown cells (counter line). AID 686971. HT-1080 IDH1 knockdown viability, ATP luminescence, 48 h. Potency, µM (top dose mostly 46.1 µM), inactives show at the top dose activity, negative = toxicity, most hits filed as cytotoxic. 360,000 compounds, 2% hits;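 also: 0% = DMSO wells and -100% = cell-free medium wells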
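Assay cells: HT-1080 with IDH1 knockdown, 750 per well, RPMI/5% FBS. Exposure: 48 h at 37 °C following 2 h pre-incubation. Read: CellTiter-Glo luminescence; fitted concentration-response, curve class assigned.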
KB-V1 cytotox = kills drug-selected multidrug resistant KB-V1 cells; KB-V1 MDR cells viability, CellTiter-Glo, 72 h; Potency, µM (top dose mostly 46.1 µM), hits mostly cytotoxic; 400,000 compounds, 3.4% hits; AID 1347076; also: % is scaled to controls: 0 for no effect and ±100 for the full control effect; nearly all actives have a fitted effect of over 60% in size
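KB-V1 MDR subline cells in DMEM (phenol-red free, 10% FBS) exposed to compounds in qHTS concentration series for 72 h at 37 degrees C. Viability read by CellTiter-Glo luminescence; concentration-effect curves fitted after normalization and correction.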
SW480 rerep = DNA re-replication induction in SW480 cells. 340,000 compounds, 1.8% hits. SW480 DNA re-replication, Hoechst DNA content imaging, 48 h. AID 624297. Potency, µM (titrated, usually from 46.1 µM), for the others: at the highest dose re-replication activation, actives largely listed as activators; also: % of control where 0% means no effect; nearly all actives have a fitted effect of over 55% in size
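Treated cells incubate 48 hr (37 C, 5% CO2), are stained 40 min with Hoechst, and nuclear fluorescence is enumerated; a rise in nuclei with high DNA signal marks re-replication.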
MCF10A rereplic = DNA re-replication induction in MCF 10a cells; Potency, µM (series often up to 46.1 µM), for the others: at the highest dose activity, positive = re-replication, hits mostly activators; 350,000 compounds, 2.9% hits; AID 624296; MCF 10A DNA re-replication, Hoechst nuclear intensity, 48 h; also: % of control where 0% means no effect; nearly all actives have a fitted effect of over 50% in size
HT1080NT lethal = kills 2HG-producing HT-1080-NT fibrosarcoma cells | HT-1080-NT fibrosarcoma viability, CellTiter-Glo ATP luminescence, 48 h | Potency, µM (series often up to 46.1 µM), for the others: at the highest dose activity, negative = less viability, actives largely listed as cytotoxic | 360,000 compounds, 1.6% hits;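 also: NT is the 2HG producing partner of a matched IDH1 knockdown line; 0% = DMSO-treated cells and -100% = media-only wells without cells; nearly all actives have a fitted effect of over 55% in size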
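750 cells/well, RPMI + 5% FBS; 2 h settle, compound pin-transfer, 48 h at 37 degrees C. CellTiter-Glo 10 min RT, luminescence. Normalized to DMSO and media-only wells.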
* = called active by the depositor; i = inactive; ? = inconclusive; . = no result shown; [ ] = remark or other dose. Calls follow the shape of the dose curve; as a rule, active = well fitted curve in the direction sought with a large enough effect; inconclusive = small, poorly fitted or top-dose-only effect, or another doubt; inactive = no such curve, though single readings can be large; an effect the other way counts as inactive or inconclusive. Potency is read from the fitted curve at half-maximal effect.

SMILES	KB-3-1 cytotox	HT1080 IDH1KD tx	KB-V1 cytotox	SW480 rerep	MCF10A rereplic	HT1080NT lethal
Cc1cccc(Nc2nc(N)c([N+](=O)[O-])c(N3CCC(C)CC3)n2)c1	?	?	?	?	23µM*	?
CCC(C)NC(=O)COC(=O)c1oc2ccccc2c1CSc1ccc(Cl)cc1 (stereo not drawn)	i	-4%	i	0.92µM*	-1%	-1%
CCOC(=O)C1(Nc2nccs2)Sc2ccccc2NC1=O (stereo not drawn)	5.8µM*	8.2µM*	?	15µM*	13µM*	10µM*
Oc1c(Cl)cc(Cl)cc1C1=NNC(c2ccc(Cl)cc2)C1 (stereo not drawn)	i	-20%	?	?	16µM*	1%
CC(C(=O)NC1CCCC1)N(C(=O)CS(=O)CC(=O)Nc1ccc(F)cc1)c1ccc2c(c1)OCCO2 (stereo not drawn)	i	0%	i	-2%	0%	5%
CCCCCn1c(=O)c(C(=O)c2ccccc2)nc2ccccc21	?	3%	12µM*	-5%	-1%	1%
CCC(=O)N1c2ccccc2-c2nnc(SC)nc2OC1c1ccc(OC)c(OC)c1 (stereo not drawn)	i	-3%	i	-15%	-3%	-3%
Cc1cn2c(=O)c(S(=O)(=O)NCCc3ccc(Cl)cc3)c(C)nc2s1	i	.	i	.	.	.
O=C1C=C(N2CCN(C(=O)c3ccccc3)CC2)C2(CCCCC2)O1	i	-5%	i	-4%	-5%	-1%
COc1cc2nc(C)sc2cc1SC	i	8%	i	-4%	1%	4%
O=C(COc1ccc2ccccc2c1)NNC(=O)Cc1ccccc1	i	18%	i	-30%	-8%	26%
CC(=O)N1CCc2cc(S(=O)(=O)NC(Cc3ccccc3)C(=O)Nc3cc(C)ccc3C)ccc21 (stereo not drawn)	i	.	i	.	.	.
COc1ccccc1CN(C)C(=O)c1cccc(S(=O)(=O)N2CCc3ccccc3C2)c1	i	3%	i	13%	5%	4%
c1csc(-c2noc(COc3ccc4c(c3)CCCC4)n2)c1	i	1%	i	7%	15µM*	-5%
O=C(N[C@H]1C/C=C\C[C@@H](CC(=O)N(CCO)Cc2ccccc2)C(=O)NC[C@H](c2ccccc2)OC1=O)OCC1c2ccccc2-c2ccccc21	?	?	i	5%	6.5µM*	23µM*
CCOC(=O)CSc1ccc(S(=O)(=O)N2CCCCC2)cc1[N+](=O)[O-]	i	29%	i	0%	-1%	19%
Cn1c(-c2ccc3c(c2)OCO3)cc(=O)c2ccccc21	i	0%	i	-2%	-4%	-5%
O=C(NCCc1ccccc1)c1ccc(NC(=O)c2cccnc2)cc1	i	?	i	-1%	-3%	?
CC[N+](CC)(CC)c1ccc(/C=C/c2ccc3ccccc3n2)cc1	1.8µM*	.	i	.	.	.
Cc1ccc2sc(N3CCN(C(=O)c4ccc([N+](=O)[O-])o4)CC3)nc2c1C	i	-9%	i	2%	?	1%
Cc1ccc2sc3ccc(NC(=O)c4ccccc4Cl)cc3c(=O)c2c1	?	?	?	13µM*	?	?
NC(Cc1ccc(C(F)(F)F)cc1)c1csc(NC(=O)Nc2ccccc2Cc2ccccc2)n1 (stereo not drawn)	?	23µM*	?	.	.	8.2µM*
CC(C)c1ccccc1NC(=O)Cn1c(/C=C/c2ccccc2)nc2ccccc21	i	-27%	?	9.2µM*	10µM*	?
O=C(NCCC1=CCCCC1)C1CCC(=O)N(Cc2ccc(Cl)cc2)C1 (stereo not drawn)	i	-11%	?	6%	20%	-17%
Cc1oc(-c2ccc(-c3ccccc3)cc2)nc1CN(CCO)C(C)C	i	23µM*	i	3%	?	?
SMILES	KB-3-1 cytotox	HT1080 IDH1KD tx	KB-V1 cytotox	SW480 rerep	MCF10A rereplic	HT1080NT lethal
C/C(Cn1nnc([N+](=O)[O-])n1)=N\NC(=O)c1ccc(O)cc1O	i	18µM*	i	13%	4%	23µM*
N=c1c2c(-c3ccccc3)c(-c3ccccc3)oc2ncn1CCCN1CCOCC1	?	-22%	23µM*	?	12µM*	-30%
CC(=O)N1N=C(c2ccc(Cl)cc2)CC1c1ccc([N+](=O)[O-])cc1 (stereo not drawn)	i	6%	i	?	-16%	1%
C1CC1Cc1noc(CN2CCN(C3C4CC5CC(C4)CC3C5)CC2)n1 (stereo not drawn)	i	19%	i	-8%	2.9µM*	14%
COCCCNC(=O)C(=O)Nc1ccc2c(c1)N(S(=O)(=O)c1cccs1)CCC2	1.2µM*	2.3µM*	1µM*	1µM*	1.3µM*	?
C/C(=N\NC(=O)c1cc(Cl)ccc1O)c1ccc(Br)s1	?	?	21µM*	.	?	-5%
FC(F)(F)c1ccc(/C=N/NC(=S)NC2CCCCC2)cc1	i	-26%	i	10%	18µM*	-19%
Cc1nc(NCC2CCCO2)c2nnn(Cc3ccccc3Cl)c2n1 (stereo not drawn)	i	-27%	i	-3%	-4%	-1%[9.24 µM]
O=C(COc1cccc2cccnc12)N/N=C/c1ccccc1O	?	-29%	12µM*	-22%	-17%	-15%
CC(=O)C1(C)CCC2C3C=C(C)C4=CC(=O)CCC4(C)C3CCC21C (stereo not drawn)	?	7%	4.6µM*	0%	16µM*	0%
CC1=C(C(=O)Nc2ccccn2)C(c2ccccc2)n2ncnc2N1 (stereo not drawn)	i	0%	i	-6%	5%	9%
CCOC(=O)CN1C(c2ccc(O)cc2)Nc2ccc(Br)cc2C1c1ccccc1 (stereo not drawn)	?	?	?	?	18µM*	16µM*
COC(=O)[C@@]12C[C@@H](CC(=O)NCCCCc3ccccc3)C(=O)N(Cc3ccc4c(c3)OCO4)C1=CCC(C)(C)C2	?	?	23µM*	.	.	?
COC(=O)c1sccc1NC(=O)CSc1ccccc1NS(=O)(=O)c1ccc(F)cc1	i	-9%	?	9%	?	-5%
CCOC(=O)C1(Cc2ccc(OC)cc2)CCN(C(=O)c2cccc3nccnc23)CC1	i	-2%	?	-3%	-3%	-3%
Cc1[nH]c2ccccc2c1CCNC(=O)c1ccc2c(c1[N+](=O)[O-])C(=O)c1ccccc1C2=O	i	?	16µM*	?	?	-17%
COc1ccccc1N=Nc1c(O)[nH]c2ccc(Br)cc12	i	15%	i	3%	2%	15%
Cc1cc(C)nc(SCC(=O)Nc2cccc(S(=O)(=O)N(C)C)c2)n1	i	-10%	?	0%	-4%	-13%
CCOc1ccc(/C=N/NC(=O)c2cc3c(OC)cc(OC)c(OC)c3[nH]2)cc1	i	?	i	?	?	?
O=C(Cn1nc(-c2nn(CC(=O)c3ccccc3)c3[n+]2CCCCC3)[n+]2c1CCCCC2)c1ccccc1	i	9%	?	-33%	7%	-4%
